This is a sample that favours compounds with a hit; in the whole collection about 3.4% have one here.
IMPase inh = qHTS Assay for Identifying the Cell-Membrane Permeable IMPase Inhibitors | Inositol monophosphatase 1 (Rattus norvegicus), P97697 | CHO-M1 cells, IP1 accumulation, HTRF TR-FRET ratio | inhibition (IP1 accumulation), % at 46.1 µM | 120,000 tested, under 10 active; active = well fitted curve in the direction sought with a large enough effect in the signal ratio, not every such curve was filed as active; inconclusive = small, poorly fitted or top-dose-only effect, or a change in a side signal; inactive = no such curve, though single readings can be large or run the other way; the % refers to the signal ratio;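 also: cells stimulated with carbachol in lithium chloride buffer; higher means more IMPase inhibition seen as more IP1 and lower FRET ratio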
Target sequence (P97697 whole entry, looked up): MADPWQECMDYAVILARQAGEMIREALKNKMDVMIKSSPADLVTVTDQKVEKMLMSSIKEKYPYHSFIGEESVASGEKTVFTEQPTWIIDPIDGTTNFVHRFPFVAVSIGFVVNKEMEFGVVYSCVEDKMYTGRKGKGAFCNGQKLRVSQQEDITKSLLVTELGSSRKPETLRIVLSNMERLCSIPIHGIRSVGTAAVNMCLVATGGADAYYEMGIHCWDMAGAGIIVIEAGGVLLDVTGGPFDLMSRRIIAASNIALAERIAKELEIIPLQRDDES
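CHO-M1, 2000 cells/well, cultured 16–30 h; cpd up to 46 uM; carbachol (50 uM solution, stimulation buffer w/ 50 mM LiCl, pH 7.4), 30 min 37C; IP-One TR-FRET, 10 min RT; Ex 320/Em 665, 620; Hill-fit AC50.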
NPSR antagonist = qHTS Assay for Antagonists of the Neuropeptide S Receptor: cAMP Signal Transduction. 1% of 220,000 active. AID 1461, 2008. Potency, µM (series often up to 38.3 µM), actives largely listed as inhibitors. Q6W5P4. CHO-NPSR cells, cAMP TR-FRET, antagonist mode; also: nearly all actives have a fitted effect of over 50% in size
Target sequence (Q6W5P4 whole entry, looked up): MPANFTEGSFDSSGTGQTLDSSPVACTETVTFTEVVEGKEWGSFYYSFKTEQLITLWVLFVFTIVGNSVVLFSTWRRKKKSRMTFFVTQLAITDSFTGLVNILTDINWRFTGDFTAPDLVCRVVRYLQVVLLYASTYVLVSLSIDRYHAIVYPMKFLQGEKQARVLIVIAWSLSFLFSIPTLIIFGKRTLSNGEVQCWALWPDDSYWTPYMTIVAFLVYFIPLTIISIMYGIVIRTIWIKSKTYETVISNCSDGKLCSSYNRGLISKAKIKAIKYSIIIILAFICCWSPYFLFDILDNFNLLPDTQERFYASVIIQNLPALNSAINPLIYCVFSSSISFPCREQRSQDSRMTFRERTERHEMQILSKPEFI
IMPase Li inh = qHTS Assay for Identifying the Cell-Membrane Permeable IMPase Inhibitors: Potentiation with Lithium. 0.35% of 210,000 active. AID 1457, 2008. Potency, µM (titrated, usually from 59.4 µM), usual class: inhibitors. CHO-M1 cells, IP1 TR-FRET (IP-One), carbachol + lithium;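 also: IP1 builds up when IMPase is blocked and the TR-FRET signal falls; nearly all actives have a fitted effect of over 50% in size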
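Concentration–response in CHO-M1 cells, lithium-potentiated; 30 min at 37C. IP1 detected by competitive TR-FRET after 10 min lysis at RT. Hill-fitted AC50.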
HTT cytoprotect = qHTS Multiplex Assay to Identify Dual Action Probes in a Cell Model of Huntington: Cytoprotection (ATP). PC12 HTT-Q103 induced, cytoprotection, ATP luminescence, 40 h. Potency, µM (doses to about 56.4 µM), actives largely listed as activators. 0.14% of 230,000 active. AID 1471, 2008; also: nearly all actives have a fitted effect of over 45% in size
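Quantitative HTS on tebufenozide-induced (100 nM) PC12 cells expressing HTTQ103 exon 1–GFP; compounds tested as a concentration series; survival measured via cellular ATP.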
PNC assembly inh = High Content Assay for Compounds that inhibit the Assembly of the Perinucleolar Compartment | PC3M PTB-GFP, PNC prevalence imaging, 16 h; hits give low values | activity change (PNC), negative = inhibition, % at 10 µM | 3.1% of 140,000 active;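 active = readout at or below -70, meaning at least 70% loss of cells showing the perinucleolar compartment, a nuclear body marking cancer cells; inconclusive = readout between -30 and a set limit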
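PC3M cells stably expressing PTB-GFP, 750–1000 cells/well, treated 16 h at 37 °C with compound (23 nl of library stock), in duplicate. After paraformaldehyde fixation and Hoechst stain, imaged at 20x; PNC prevalence scored by image analysis.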
HttQ103 aggreg = qHTS Multiplex Assay to Identify Dual Action Probes in a Cell Model of Huntington: Aggregate Formation (GFP). PC12 HttQ103-GFP aggregates, Acumen cytometry, 40 h. Potency, µM (doses to about 46.1 µM), most hits filed as inhibitors. 1.1% of 220,000 active; also: nearly all actives have a fitted effect of over 60% in size
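Using laser scanning cytometry, GFP-positive aggregates were counted after lysis of PC12 cells induced with 100 nM tebufenozide to express HTT exon 1 Q103–GFP. Compounds were tested in titration.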
A number is an active result; - = inactive; ? = inconclusive; . = not tested or not shown; [ ] = remark or other dose. Unless noted, calls follow the shape of the dose curve; as a rule, active = well fitted curve in the direction sought with a large enough effect; inconclusive = small, poorly fitted or top-dose-only effect, or another doubt; inactive = no such curve, though single readings can be large; an effect the other way counts as inactive or inconclusive.

SMILES | IMPase inh | NPSR antagonist | IMPase Li inh | HTT cytoprotect | PNC assembly inh | HttQ103 aggreg
CCCOCC1CC2(CC(C)(c3csc(N)n3)OC2=O)C(=O)O1 (stereo not drawn) | - | - | - | -[10 µM] | -119 | -
O=C(O)CSc1c(-c2ccccc2)[nH]c2ccccc12 | . | - | - | -[10 µM] | -84.7 | -
COc1cc(C2C3C(C)N(C)C(=O)N(C)C3N(C)C(=O)N2C)ccc1O (stereo not drawn) | - | - | - | -[10 µM] | -100 | -
Cc1cc(=O)oc2cc(OCc3nnc(-c4ccccc4Br)o3)ccc12 | - | - | - | - | - | -
CCOc1ccc(N2C(=O)CC(N3CCN(C(=O)CN4CCCC4)CC3)C2=O)cc1 (stereo not drawn) | - | - | - | - | -114 | -[9.22 µM]
CC(C)CN1C(=S)SC(C)(C)C1n1oc(=O)n(-c2ccc(Cl)cc2)c1=O (stereo not drawn) | - | ? | - | - | - | 25µM
Cc1c(N2C(=O)c3ccc(Br)cc3C2=O)c(=O)n(-c2ccccc2)n1C | - | - | - | - | - | -
COc1ccc(NC(=O)c2ccccc2NC(=O)c2ccco2)c(OC)c1 | - | - | - | - | ? | -
Clc1ccc2[nH]c3c(NCCCN4CCOCC4)ncnc3c2c1 | - | - | - | - | - | ?
Cc1ccccc1Cn1ccc(=NCc2ccccc2)cc1 | . | - | - | . | - | 18µM
CCN(CC)S(=O)(=O)c1ccc(N2CCOCC2)c(NC(=O)C23CC4CC(CC(Cl)(C4)C2)C3)c1 | . | - | - | . | - | -
Brc1ccc(N/N=C(/N=Nc2nn[nH]n2)c2ccccc2)cc1 | . | - | - | - | . | 7.1µM
Cc1cccc(C)c1NC(=O)c1c(-c2ccccc2)noc1C | - | - | - | - | ? | ?
COc1ccc(/C(C)=N/N=C2/NC(=O)CC(C(=O)O)S2)cc1F (stereo not drawn) | . | - | . | -[10 µM] | . | -[9.22 µM]
CC(C)(C)c1ccc(C(=O)NC(=S)NCC2CCCO2)cc1 (stereo not drawn) | - | - | . | -[10 µM] | - | -
CCOC(=O)/C(=C/c1ccccc1)NC(=O)c1ccco1 | ? | - | - | -[10 µM] | -81 | -
COC(=O)c1ccc(C(NC(=O)OCc2ccccc2)/C(=C/[C@@H](C)C(=O)NCc2ccc(OC)c(O)c2)c2cccnc2)cc1 (stereo partly drawn) | . | . | - | - | . | .
CC1Cc2nc(SCC(N)=O)n(Cc3ccccc3)c(=O)c2S1 (stereo not drawn) | . | - | . | - | . | -[9.22 µM]
O=C(CN1CCOc2ccccc21)NCc1ccco1 | - | - | - | - | -106 | -
O=C(Nc1cccc(F)c1)c1ccc(-c2ccccc2Cl)o1 | . | - | - | . | - | -
C=C/C(C)=C/[C@]1(C)SC(=O)C(C)=C1O | - | . | . | -[1.9 µM] | . | .
Cc1nc(N2CCN(c3ccccc3)CC2)c2c3c(sc2n1)CCC3 | - | - | - | - | - | ?
NS(=O)(=O)c1ccc(NC(=O)CN2C(=O)CCC2=O)cc1 | . | - | . | -[10 µM] | . | -[9.22 µM]
COC(=O)c1sc(NC(=S)NC(=O)c2ccccc2F)nc1C | . | 13µM | ? | - | . | -
CCc1ccc(NC(=O)CSc2nnc(Cc3cccn3C)n2-c2ccc(F)cc2)cc1 | - | - | - | - | -90 | -
SMILES | IMPase inh | NPSR antagonist | IMPase Li inh | HTT cytoprotect | PNC assembly inh | HttQ103 aggreg
CCOC(=O)C1CCCN(c2cc(C)nc3cc(-c4ccc(F)cc4)nn23)C1 (stereo not drawn) | - | -[7.67 µM] | - | - | -90.2 | -
COc1ccccc1-c1nnc(Sc2nc([N+](=O)[O-])nn2C)o1 | - | - | - | 18µM | - | .
c1ccc(Oc2cc(-c3ccccc3)nc(-c3ccccc3)n2)cc1 | - | - | - | -[1.9 µM] | - | -
CCOC(=O)Cc1csc(-n2sc3ccccc3c2=O)n1 | ? | - | 7.9µM | -[10 µM] | - | -
OCCNc1ncnc2ccc(Br)cc12 | ? | - | . | - | - | -
C=CCn1c(SCC(=O)Nc2ccc3c(c2)OCCO3)nnc1-c1ccccn1 | ? | - | - | -[0.074 µM] | -81 | -
CCN(C(=O)Cn1c(=O)n(CCCS(=O)(=O)C2CCCCC2)c(=O)c2ccccc21)c1cccc(C)c1 | - | . | . | . | . | .
Nc1ccnc(C(F)(F)F)c1C(=O)c1ccccc1 | - | - | - | -[0.074 µM] | -82 | ?
Clc1ccc(Cn2nnc(-c3ccccc3)n2)cc1 | - | - | - | -[10 µM] | -100 | -
COC(=O)NC(CC(C)=O)c1ccco1 (stereo not drawn) | . | . | . | -[10 µM] | . | .
Fc1cccc(Cl)c1CSc1nnc2ccccn12 | . | - | - | - | . | -
Cc1c(N2C(=O)c3ccc4c5c(ccc(c35)C2=O)CC4)c(=O)n(-c2ccccc2)n1C | - | - | ? | -[10 µM] | -92.4 | -
COC(=O)C(=Cc1cc(Br)c(OC)c(Br)c1)C(=O)OC | . | . | - | - | . | .
COc1ccc(C)cc1S(=O)(=O)N(C)CC(=O)Nc1ccccc1 | - | - | - | -[10 µM] | -108 | -
Cc1cccc(NC(=O)CSc2nc(-c3ccccc3)c(C#N)c(=O)[nH]2)c1C | ? | - | 10µM | - | - | -
CC(C)N(CC(=O)O)CC(=O)O | . | . | - | -[10 µM] | . | .
c1ccc2oc(-c3ccn[nH]3)cc2c1 | . | - | . | -[10 µM] | . | -[9.22 µM]
CCCOc1ccc(C(=O)NC(C)C(=O)O)cc1 (stereo not drawn) | - | - | - | - | -106 | -
CNc1c(C(=O)O)ccc2c1C(=O)c1ccccc1C2=O | . | - | - | -[10 µM] | - | -
CC(=O)Nc1cccc(/C(C)=N/NC(=O)c2ccc(Cl)cc2Cl)c1 | . | - | - | . | . | .
COc1cc(/C=C(/C(=O)c2cccs2)c2nc3ccccc3[nH]2)cc(OC)c1O | - | 13µM | - | - | - | -[9.22 µM]
CCc1cc2ccc(OC)cc2nc1SCC(=O)Nc1cc(C)on1 | - | 10µM | ? | - | ? | -
COc1ccc(NCc2c(O)ccc3ccccc23)cc1 | . | . | - | -[10 µM] | . | .
Cc1c(Cc2ccccc2)sc(NC(=O)c2ccco2)c1C(N)=O | - | - | - | -[10 µM] | -111.1 | -
O=C(c1ccco1)N1CCn2cccc2C1c1ccccc1 (stereo not drawn) | . | - | - | 0.89µM | . | -
SMILES | IMPase inh | NPSR antagonist | IMPase Li inh | HTT cytoprotect | PNC assembly inh | HttQ103 aggreg
O=C(Oc1ccc2ccccc2c1)c1ccco1 | - | - | - | -[10 µM] | - | -[9.22 µM]
O=C(NCCCCNC(=O)c1cccs1)c1cccs1 | . | - | - | . | -114 | -
CCOC(=O)C1CCCN(c2cc(C)nc3cc(-c4ccc(Cl)cc4)nn23)C1 (stereo not drawn) | - | - | - | -[10 µM] | -100.0 | ?
Cc1ccc(-c2nn(CC(=O)NN3CCOCC3)c(=O)c3ccccc23)cc1 | . | - | . | -[10 µM] | . | -[9.22 µM]
O=C(Nc1ccccn1)c1cc(-c2cccnc2)nc2ccc(Br)cc12 | ? | ? | 11.2µM | -[10 µM] | - | -
COc1ccc(/C(N)=N/OC(=O)CN(C)S(=O)(=O)c2ccc(C)cc2)cc1 | . | - | . | - | . | -

Screens deposited in PubChem by National Center for Advancing Translational Sciences (NCATS).
